LDHA inh = qHTS assay for inhibitors of human lactate dehydrogenase; L-lactate dehydrogenase A chain (Homo sapiens), P00338; purified LDHA, NADH/diaphorase-resazurin fluorescence; hits give low values; activity change, % (values are at about 110 or 230 µM); 480,000 compounds, 0.15% hits; AID 1347041, 2019; in the data active = activity change below about -30%; inconclusive = mostly about -25% to -30%
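Human LDH5 (2 nM) was incubated with 0.06 mM NADH and 0.2 mM pyruvate for 5 min at room temperature in Tris pH 7.4. Remaining NADH was coupled through diaphorase/resazurin, and resorufin fluorescence was read at 0 and 20 min.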
D1 PAM = Potentiators of Human D1 Dopamine Receptor: qHTS | D(1A) dopamine receptor (Homo sapiens), P21728 | HEK293 TREx D1 cells, calcium flux, dopamine EC20 potentiation | potentiation, % at 10 µM | 360,000 compounds, 0.036% hits | AID 504651, 2011; in the data active = potentiation above about 30%
D1 antag = Antagonist of Human D 1 Dopamine Receptor: qHTS | D(1A) dopamine receptor (Homo sapiens), P21728 | HEK293 TREx D1 cells, calcium flux, dopamine EC80; hits give low values | activity change, negative = inhibition, % at 10 µM | 360,000 compounds, 3.2% hits | AID 504652, 2011; in the data active = activity change below about -30%
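HEK293 T-REx cells expressing inducible, force-coupled D1 receptor; no-wash Ca dye, 30–90 min RT. Cmpd → 180 s read at 1 Hz → EC80 DA → 180 s read.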
D1 ag = Allosteric Agonists of the Human D1 Dopamine Receptor: qHTS; D(1A) dopamine receptor (Homo sapiens), P21728; HEK293 T-REx D1 cells, calcium flux, agonist mode; activation, % at 2 µM; 360,000 compounds, 1% hits; in the data active = activation above about 30%
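Agonism was scored from calcium flux recorded over 180 s (1 read/s) after pintool compound addition, following a 10-cycle baseline. Cells were inducible force-coupled HEK293 TREx D1, plated overnight at 30 C and loaded with no-wash calcium dye.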
TRHR enhancer-1 = qHTS for Small Molecule Agonists and Allosteric Enhancers of Human TRH Receptor: Primary Screen for Enhancers; enhancement, % at 2 µM; TRHR cells, fluo-8 calcium fluorescence, EC20 TRH enhancement; AID 493056, 2011; 360,000 compounds, 0.66% hits; in the data active = enhancement above about 30%
Target sequence (P34981 whole entry, looked up): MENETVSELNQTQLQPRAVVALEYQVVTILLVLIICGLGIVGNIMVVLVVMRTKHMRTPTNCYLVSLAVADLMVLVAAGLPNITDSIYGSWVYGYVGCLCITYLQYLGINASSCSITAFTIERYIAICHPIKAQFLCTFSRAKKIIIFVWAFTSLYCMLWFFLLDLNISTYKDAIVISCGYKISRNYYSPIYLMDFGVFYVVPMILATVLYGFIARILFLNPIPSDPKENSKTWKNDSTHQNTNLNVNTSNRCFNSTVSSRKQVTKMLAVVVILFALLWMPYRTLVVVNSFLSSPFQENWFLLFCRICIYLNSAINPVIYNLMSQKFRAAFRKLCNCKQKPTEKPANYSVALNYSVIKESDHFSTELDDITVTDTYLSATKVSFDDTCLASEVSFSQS
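Enhancer read-out: after compound pinning and an initial kinetic agonist-mode read, an EC20 of TRH (10 nM final) was injected and fluo-8 calcium signal (Ex 480/Em 530) followed at 1 s/cycle for 100 cycles in TRHR-expressing cells.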
TRHR agonist-1 = qHTS for Small Molecule Agonists and Allosteric Enhancers of Human TRH Receptor: Primary Screen for Agonists | Thyrotropin-releasing hormone receptor (Homo sapiens), P34981 | TRHR cells, calcium flux fluo-8, FDSS agonist mode | activation, % at 2 µM | 360,000 compounds, 0.18% hits | AID 493084, 2011; in the data active = activation above about 30%
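In this calcium-flux screen, cells bearing human TRHR are dye-loaded with fluo-8, baselined for 10 cycles, then exposed to library compounds; positive kinetic calcium responses during the agonist phase mark hits, with TRH as control.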
TRHR enhancer-2 = qHTS for Small Molecule Agonists and Allosteric Enhancers of Human TRH Receptor: Confirmation Screen for Enhancers; shares compounds with TRHR enhancer-1; TRH receptor cell assay, enhancer confirmation qHTS; activity change, negative = inhibition, % at 46.1 µM; 970 tested, under 10 active; AID 493076, 2011;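 also: compound effect scored on response to added TRH at EC20 of 10 nM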
TRHR agonist-2 = qHTS for Small Molecule Agonists and Allosteric Enhancers of Human TRH Receptor: Confirmation Screen for Agonists; 970 compounds, 8% hits; TRHR-expressing cells, agonist activation read-out; Potency, µM (top dose mostly 46.1 µM), most hits filed as activators; AID 493078, 2011; shares compounds with TRHR enhancer-1; also: nearly all actives have a fitted effect of over 75% in size
A number is an active result; . = inactive; ? = inconclusive; / = not tested or not shown; ! = not confirmed by another sample. The list is not random: actives were taken first. Their share in the collection is about 3.6%. Unless noted, calls follow the shape of the dose curve; as a rule, active = well fitted curve in the direction sought with a large enough effect; inconclusive = small, poorly fitted or top-dose-only effect, or another doubt; inactive = no such curve, though single readings can be large; an effect the other way counts as inactive or inconclusive.

SMILES | LDHA inh | D1 PAM | D1 antag | D1 ag | TRHR enhancer-1 | TRHR agonist-1 | TRHR enhancer-2 | TRHR agonist-2
CCOc1ccc(S(=O)(=O)N2CCC(C(=O)N3CCCCCC3)CC2)cc1Cl | . | . | -40 | . | . | . | / | /
Cc1oc2cc3oc(=O)c(CC(=O)N[C@@H](C)C(=O)NC(Cc4ccc(Cl)cc4)C(=O)O)c(C)c3cc2c1C (stereo partly drawn) | . | . | . | . | 44 | . | . | .
CCCCn1c(CCC(=O)Nc2cccc(C)c2C)nc2c1c(=O)[nH]c(=O)n2CCC | . | / | / | / | / | / | / | /
CCN(CC)S(=O)(=O)c1ccc(-c2nc(C#N)c(NCCN(C)C)o2)cc1 | . | / | / | / | / | / | / | /
Cc1c(Cl)cccc1NC(=O)Cn1nc(C(=O)O)c2ccccc2c1=O | . | / | / | / | / | / | / | /
CCOC(=O)Cc1csc(SCC(=O)NC2CCCC2)n1 | . | . | . | . | 52 | . | . | .
CCCCCn1nc(-c2ccccc2)c2nc3ccccc3nc21 | . | . | . | 37 | . | . | . | 16µM
Cc1ccc(NC(=O)CSc2nc(C)c(Cc3ccccc3)c(=O)[nH]2)cc1C | . | . | . | . | . | . | / | /
COc1cccc(-c2cc(C(=O)Nc3ccc(OC)c(OC)c3)no2)c1 | . | . | . | . | . | . | . | .
Cc1cccc(-n2nnnc2SCC(=O)Nc2ccc(N3CCN(C)CC3)cc2)c1 | . | . | . | . | . | . | / | /
CCN(CC)S(=O)(=O)c1ccc(C(=O)N(c2ccc(C)cc2)C2C=CS(=O)(=O)C2)cc1 (stereo not drawn) | . | . | . | . | 42 | . | . | .
O=C(Nc1nc(-c2ccccc2Cl)cs1)c1ccc(Cl)c(N2CCCC2=O)c1 | . | / | / | / | / | / | / | /
CSc1oc(-c2ccc(F)cc2)nc1S(=O)(=O)c1ccc(F)cc1 | . | . | . | . | . | . | / | /
CCOC(=O)C1=C(N)Oc2c(oc(CO)cc2=O)C1c1cccc(F)c1 (stereo not drawn) | . | / | / | / | / | / | / | /
CCOc1ccccc1NC(=O)NC1CC2CCCC(C1)N2Cc1nnnn1CCc1ccccc1 (stereo not drawn) | . | . | . | . | . | 61 | . | .
CN(C[C@H](Cc1ccccc1)N(CCN(CCc1ccccc1)N=O)N=O)N=O | . | . | . | . | 43 | . | . | .
COc1ccc(C(=O)C2CCN(C(=O)c3ccco3)CC2)cc1 | . | . | -40 | . | 49 | . | ? | .
COc1cc(OC)cc(C(=O)NCc2cc(C)nc3ccccc23)c1 | . | . | . | . | . | 33 | . | .
O=C(COc1ccc(Br)cc1)OCCN1CCCCC1 | . | . | . | . | . | 30 | . | .
Oc1oc(-c2cccc3ccccc23)nc1/C=N/c1nccs1 | . | . | . | 44 | . | 34 | . | ?
CN(NC(=O)c1ccc2c(c1)OCC(=O)N2)c1ccccc1 | . | / | / | / | / | / | / | /
Cc1cccn2c(=O)c(C=Nc3ccccc3)c(NCCO)nc12 | . | . | . | . | 44 | . | . | .
Cc1ccc(C)c2c(C)c(C(=O)O)oc12 | . | / | / | / | / | / | / | /
NC(=S)N/N=C/c1ccc(Cl)cc1Cl | . | / | / | / | / | / | / | /
Cc1ccc(N(CCC#N)C(=O)COC(=O)c2ccccc2SCC(=O)N2CCCC2)cc1 | . | . | . | . | . | . | / | /
SMILES | LDHA inh | D1 PAM | D1 antag | D1 ag | TRHR enhancer-1 | TRHR agonist-1 | TRHR enhancer-2 | TRHR agonist-2
COc1ccc(-c2cc(C(=O)Nc3cc(C)nn3-c3ccccc3)no2)cc1OC | . | . | . | . | 57! | . | . | .
CCCn1c2ccccc2c2nnc(SC(CC)C(=O)Nc3sc4c(c3C#N)CCCC4)nc21 (stereo not drawn) | . | . | / | . | . | . | . | .
CC(=O)Nc1nc2n(n1)C(c1ccccc1)C=C(c1ccccc1)N2 (stereo not drawn) | . | . | . | . | . | 39 | . | ?
Cn1nccc1C(=O)Nc1sc2c(c1C(N)=O)CCCC2 | . | . | . | . | . | 32 | . | .
Cc1ccc(S(=O)(=O)N2CCN(C(=O)COC(=O)/C=C/c3ccccc3)CC2)c(C)c1 | . | . | . | . | . | . | / | /
CC(=O)Nc1sc(/C(C#N)=C/c2ccc(Cl)c(Cl)c2)nc1-c1ccc(C)cc1 | . | . | -49 | 283 | . | 68 | . | 7.3µM
O=C(NCc1cccs1)Nc1cc(Cl)ccc1Cl | . | . | . | . | 41 | . | . | .
NC(=O)c1nn(CC(=O)NC2CCCCCC2)c(=O)c2ccccc12 | . | / | / | / | / | / | / | /
Cc1ccc(OCC(=O)Nc2cc(-c3nc4ccccc4o3)ccc2C)cc1 | . | / | / | / | / | / | / | /
Cc1cc(OCCOCCNC(C)C)cc(C)c1Cl | . | . | . | . | . | . | / | /
COc1cccc(/C=N/O)c1OC | . | / | / | / | / | / | / | /
CC(=O)C1=C(C)NC(SCC(=O)Nc2nccs2)=C(C#N)C1c1ccccc1Cl (stereo not drawn) | . | . | . | . | . | . | / | /
Cc1ccsc1C(=O)Nc1ccccc1Cc1ccccc1 | . | / | / | / | / | / | / | /
NC(=O)c1ccc(F)cc1 | . | . | . | . | 59 | . | . | .
COc1ccc(Cc2nc3ccc(C(=O)N(C)CCn4ccnc4)cc3o2)cc1OC | . | . | . | . | 41 | . | . | .
COc1ccc(NC(=O)C2=CC(c3ccc(C)cc3)=NS(=O)(=O)N2C)cc1OC | . | . | . | . | . | . | / | /
O=C(O)c1cccc(CSc2nc(-c3ccc(Cl)cc3)cc(C(F)(F)F)n2)c1 | . | . | -37 | . | 42 | . | . | ?
c1csc(CNC2CCCCCCC2)c1 | . | / | / | / | / | / | / | /
Cc1cccc(C)c1NC(=O)COC(=O)c1ccccc1Nc1ccccc1 | . | . | . | . | . | 35 | . | .
COc1ccccc1CNC(=O)C/C(C)=N/NC(=O)Cc1ccccc1 | . | . | . | . | 41 | . | . | .
C=CCN1C(=O)COc2ccc(NC(=O)c3cc(=O)c4ccc(C)c(C)c4o3)cc21 | . | / | / | / | / | / | / | /
O=c1c2ccccc2nnn1Cc1ccc(F)cc1 | . | . | . | . | . | . | / | /

From PubChem
